Common to all, as to assay: NCI-60 one-dose screen, 48 h (100 = growth as untreated, 0 = no growth, -100 = all killed)
Conditions in all cases: 10 µM unless noted

Assay [1] relates to NCI-H23 lung.
Assay [2] relates to NCI-H226 lung.
The subject of assay [3] is NCI-H322M lung.
The test system of assay [4] is HOP-62 NSCLC.
The subject of assay [5] is NCI-H460 lung.
The test system of assay [6] is HOP-92 NSCLC.
The subject of assay [7] is NCI-H522 lung.
The test system of assay [8] is A549/ATCC NSCLC.
Assay [9] deals with 786-0 renal.
Assay [10] concerns COLO 205 colon.
Assay [11] relates to DU-145 prostate.
Assay [12] has as its system K-562 leukemia.
Assay [13] deals with MALME-3M melanoma.
The test system of assay [14] is MDA-MB-231 breast.
For assay [15], the system named is SF-268 CNS.
Assay [16] deals with SF-295 CNS.
Assay [17] deals with SF-539 CNS.
The test system of assay [18] is UACC-257 melanoma.
Assay [19] has as its system M14 melanoma.

The panel holds about 83,000 compounds, 20% with a hit somewhere; the sample as a whole holds those more often.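 Step 1: grow cells in 96-well plates. Step 2: add test compound at a single concentration. Step 3: incubate 48 h. Step 4: record percent growth.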 A number with no mark means an inactive call. The source made the active and inactive calls. How the source made its calls: active means growth percent below 10; inactive means the rest.

With `C#CCn1cc(C=C2C(=O)NC(=S)NC2=O)c2cc(Cl)ccc21`, the growth is -4.83% (active) in assay [1]; 61.6% in assay [2]; 80.3% in assay [3]; -5.32% (active) in assay [4]; 14.6% in assay [5]; 48.4% in assay [6]. Also, the growth in assay [7] is 51.1%; in assay [8], 98.3%; in assay [9] it was -54.2% (active); in assay [10], 33.2%; in assay [11] it was 3.03% (active); in [12], 15%. In addition, the growth was 43.5% in [13]; -26.1% (active) in [14]; 6.45% (active) in [15]; 46.4% in [16]; -57.2% (active) in assay [17]; 61.7% in [18]. In addition, the growth in [19] is 44.4%.

`CN1C2CCC1CN(c1cnc(C(=O)Nc3cc(F)cc4cccnc34)cn1)C2`: the growth is 46.8% in [1]; 88.9% in [2]; 74.6% in [3]; 88.6% in [4]; 83.4% in assay [5]; 81.2% in [6]. For the same compound, the growth in [7] was 24.4%; in assay [8], 87.5%; in assay [9], 51.8%; in [10] it was 10.4%; in assay [11] it was 74.6%; in assay [12] it was 15.7%. Also, the growth is 41% in assay [13]; 31.4% in assay [14]; 85.6% in [15]; 97.6% in assay [16]; 70.4% in assay [17]; 42.7% in assay [18]. Also, the growth in assay [19] is 54.3%.

Regarding `CN1CCN(Cc2ccc(NC(=O)c3cncc(C#Cc4cnccc4C(F)(F)F)c3)cc2C(F)(F)F)CC1`, the growth in assay [1] was 67.9%; in assay [2], 47.8%; in [3], 107%; in [4], 80.5%; in assay [5], 71.6%; in assay [6] it was 55.6%. The growth is 79.4% in assay [7]; 94% in [8]; 89.7% in assay [9]; 44.4% in [10]; 105% in [11]; 8.53% (active) in [12]. For the same compound, the growth in assay [13] was 15.3%; in assay [14] it was 55.6%; in assay [15], 92.1%; in [16] it was 88.6%; in assay [17] it was 28.8%; in [18], 80.4%. Further, the growth in [19] was 35.2%.

With `C=Cc1cc[n+](CCCCCCCCCCCC)cc1`, the growth is 102% in [1]; 103% in assay [2]; 114% in assay [3]; 111% in assay [4]; 98.3% in assay [5]; 134% in assay [6]. For the same compound, the growth in assay [7] is 110%; in [8] it was 103%; in assay [9], 106%; in assay [10], 118%; in assay [11], 105%; in assay [12], 93.8%. In addition, the growth was 111% in assay [13]; 99.9% in assay [14]; 99.7% in [15]; 106% in [16]; 104% in assay [17]; 111% in [18]. The growth in [19] was 102%.

As for `COc1ccc(Cc2nc3cc(OC)c(OC)cc3c(=O)[nH]2)cc1`, the growth is 59.6% in [1]; 98% in [2]; 167% in [3]; 140% in assay [4]; 89.4% in assay [5]; 108% in assay [6]. Moreover, the growth was 52.1% in assay [7]; -5.67% (active) in assay [8]; 86.9% in assay [9]; 68.5% in [10]; 39.5% in assay [11]; 115% in [12]. For the same compound, the growth in [13] is 273%; in [14], 73.3%; in assay [15], 30.5%; in assay [16] it was 65.3%; in assay [17] it was 100%; in assay [18] it was 4.95% (active). In addition, the growth in assay [19] was 48.8%.

With `CCN(CC)CCCC(C)Nc1cc(-c2cccc(OC(F)(F)F)c2)nc2ccc(N3CCCC3)cc12` (configuration not stated), the growth is 57.9% in [1]; 46.7% in assay [2]; 17.7% in [3]; 23.3% in assay [4]; -4.02% (active) in assay [5]; -5.67% (active) in assay [6]. Further, the growth in assay [7] is 2.05% (active); in assay [8] it was 10.7%; in assay [9], -19.7% (active); in assay [10], -79% (active); in assay [11] it was 37%; in assay [12], -46.5% (active). The growth is -93% (active) in [13]; -50.3% (active) in assay [14]; 26% in assay [15]; 28.3% in assay [16]; -91.7% (active) in assay [17]; -81.1% (active) in assay [18]. Further, in [19], the growth was -81.9% (active).

Take `CC(=O)c1c[nH]c2ccc(-c3ccnc(Nc4ccc(NC(=O)c5cccc(F)c5)c(CN5CCOCC5)c4)n3)cc12`: the growth in assay [1] is -13.2% (active); in assay [2], -0.697% (active); in [3], -1.47% (active); in assay [4] it was 1.97% (active); in assay [5] it was -6.06% (active); in assay [6], -22.8% (active). In addition, the growth is 0.424% (active) in [7]; 8.56% (active) in assay [8]; 5.7% (active) in assay [9]; -17.8% (active) in assay [10]; 2.59% (active) in [11]; 4.68% (active) in assay [12]. Further, the growth is -21.7% (active) in [13]; -37.5% (active) in [14]; -16.8% (active) in assay [15]; -17.2% (active) in [16]; -56% (active) in assay [17]; 4.48% (active) in assay [18]. The growth in assay [19] is -19.4% (active).

Consider `CC(=O)N1N=C(c2cccc(Nc3ccncc3)c2)CC1c1ccc2c(c1)OCO2` (configuration not stated), for which the growth is 87.4% in assay [1]; 94.6% in [2]; 105% in [3]; 89.4% in assay [4]; 101% in assay [5]; 72.1% in [6]. Also, the growth in [7] was 96.5%; in assay [8], 93.9%; in assay [9] it was -93.4% (active); in assay [10] it was 84.3%; in assay [11], 104%; in assay [12], 27.4%. Moreover, the growth in [13] is 74.9%; in assay [14], 86.9%; in [15], 91.8%; in assay [16], 89.9%; in assay [17], 77.9%; in assay [18], 100%. Besides, the growth in assay [19] is -69.4% (active).

For the origin of these results see PubChem BioAssay (NCI).
